Source: ChEMBL document CHEMBL3988442, “University of Dundee, Small-Polar-MMV Screening Library” (2021)
For part of these data: Results with a measured potency or affinity are listed apart.

How the values were obtained:
Design in all cases: scale not given: direction of the effect not stated beside the values
[1] = biological target: Protein translocase subunit SecA (Escherichia coli (strain K12)) (UniProt P10408); experiment: Assay to Identify E. coli SecA ATPase Inhibitors; assay type: functional; details: 30 µM
Protein translocase subunit SecA (Escherichia coli (strain K12)), sequence (P10408 whole entry): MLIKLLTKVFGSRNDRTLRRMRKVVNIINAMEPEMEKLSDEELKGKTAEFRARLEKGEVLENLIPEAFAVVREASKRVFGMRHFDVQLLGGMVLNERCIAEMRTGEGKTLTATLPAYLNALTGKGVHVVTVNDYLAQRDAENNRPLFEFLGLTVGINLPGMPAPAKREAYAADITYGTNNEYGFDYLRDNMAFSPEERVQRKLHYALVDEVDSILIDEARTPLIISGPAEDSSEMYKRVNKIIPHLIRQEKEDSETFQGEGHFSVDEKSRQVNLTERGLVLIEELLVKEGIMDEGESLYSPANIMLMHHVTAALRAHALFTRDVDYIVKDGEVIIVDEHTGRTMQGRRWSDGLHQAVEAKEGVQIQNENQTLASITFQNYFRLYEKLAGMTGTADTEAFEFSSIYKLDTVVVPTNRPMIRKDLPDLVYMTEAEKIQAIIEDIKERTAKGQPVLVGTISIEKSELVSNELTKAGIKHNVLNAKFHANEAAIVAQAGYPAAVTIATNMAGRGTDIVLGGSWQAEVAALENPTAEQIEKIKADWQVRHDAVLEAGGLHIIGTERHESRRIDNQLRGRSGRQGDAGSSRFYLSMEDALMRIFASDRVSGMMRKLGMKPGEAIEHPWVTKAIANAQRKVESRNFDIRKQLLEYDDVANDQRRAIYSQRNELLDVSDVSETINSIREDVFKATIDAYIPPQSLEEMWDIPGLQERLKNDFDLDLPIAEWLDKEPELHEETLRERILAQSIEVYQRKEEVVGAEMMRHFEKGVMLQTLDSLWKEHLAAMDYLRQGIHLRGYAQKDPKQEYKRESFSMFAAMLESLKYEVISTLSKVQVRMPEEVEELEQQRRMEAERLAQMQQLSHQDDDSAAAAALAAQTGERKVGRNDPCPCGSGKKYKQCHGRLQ

[2] = biological target: T1, Ubiquitin-activating enzyme e1, putative (Leishmania donovani (strain BPK282A1)) (UniProt E9BSI1); experiment: Leishmania donovani Ubiquitin Activating Enzyme (LdE1); assay type: functional; details: 30 µM
T1 sequence (whole entry): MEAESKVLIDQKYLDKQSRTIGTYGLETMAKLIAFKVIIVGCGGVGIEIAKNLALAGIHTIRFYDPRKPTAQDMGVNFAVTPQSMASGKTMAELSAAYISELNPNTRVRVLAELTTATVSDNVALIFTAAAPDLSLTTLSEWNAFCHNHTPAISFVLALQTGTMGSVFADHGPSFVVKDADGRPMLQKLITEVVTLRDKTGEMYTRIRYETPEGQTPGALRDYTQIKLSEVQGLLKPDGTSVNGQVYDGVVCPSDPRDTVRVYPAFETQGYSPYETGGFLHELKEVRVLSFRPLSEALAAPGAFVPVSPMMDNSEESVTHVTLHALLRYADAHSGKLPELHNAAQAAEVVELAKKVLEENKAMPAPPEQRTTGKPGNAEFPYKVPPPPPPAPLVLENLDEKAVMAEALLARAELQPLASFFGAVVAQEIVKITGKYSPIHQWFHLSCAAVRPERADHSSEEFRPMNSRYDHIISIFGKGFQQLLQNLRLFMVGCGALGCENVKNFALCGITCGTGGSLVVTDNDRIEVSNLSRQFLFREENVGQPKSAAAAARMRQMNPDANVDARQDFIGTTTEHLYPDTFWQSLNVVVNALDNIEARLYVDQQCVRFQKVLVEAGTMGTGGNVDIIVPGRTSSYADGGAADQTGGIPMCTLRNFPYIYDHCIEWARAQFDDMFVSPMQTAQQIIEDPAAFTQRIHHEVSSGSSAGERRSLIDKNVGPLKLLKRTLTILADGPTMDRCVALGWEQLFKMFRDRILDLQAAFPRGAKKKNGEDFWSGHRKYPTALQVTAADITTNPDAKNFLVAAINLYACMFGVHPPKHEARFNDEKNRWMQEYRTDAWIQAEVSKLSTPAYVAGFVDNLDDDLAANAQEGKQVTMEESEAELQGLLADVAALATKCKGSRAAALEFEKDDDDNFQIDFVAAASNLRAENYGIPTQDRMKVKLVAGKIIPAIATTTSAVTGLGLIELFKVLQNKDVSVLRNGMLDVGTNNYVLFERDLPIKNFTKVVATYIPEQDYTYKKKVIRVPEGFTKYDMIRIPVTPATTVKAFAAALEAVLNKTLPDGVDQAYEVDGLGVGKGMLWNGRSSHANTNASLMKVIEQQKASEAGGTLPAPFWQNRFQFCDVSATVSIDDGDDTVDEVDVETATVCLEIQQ

[3] = biological target: Sialic acid-binding Ig-like lectin 9 (Homo sapiens) (UniProt Q9Y336); experiment: Hs-Siglec9 ALPHAscreen SOP 20170721; details: 10 µM
Sialic acid-binding Ig-like lectin 9 (Homo sapiens), sequence (Q9Y336 whole entry): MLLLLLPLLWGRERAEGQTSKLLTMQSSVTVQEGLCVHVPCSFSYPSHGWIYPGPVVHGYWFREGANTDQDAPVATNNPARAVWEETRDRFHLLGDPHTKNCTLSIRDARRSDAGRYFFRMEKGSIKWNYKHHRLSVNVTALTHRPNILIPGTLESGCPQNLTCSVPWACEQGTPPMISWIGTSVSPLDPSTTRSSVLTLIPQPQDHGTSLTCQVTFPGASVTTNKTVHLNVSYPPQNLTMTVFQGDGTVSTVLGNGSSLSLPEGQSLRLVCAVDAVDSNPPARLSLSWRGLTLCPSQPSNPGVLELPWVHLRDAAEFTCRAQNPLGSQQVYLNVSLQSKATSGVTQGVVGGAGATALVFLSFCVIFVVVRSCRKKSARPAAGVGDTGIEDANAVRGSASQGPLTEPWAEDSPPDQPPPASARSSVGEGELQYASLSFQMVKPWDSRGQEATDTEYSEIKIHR

[4] = test system: Trypanosoma cruzi; experiment: Trypanosoma cruzi phosphomannomutase and mannose-1-phosphate guanylyltransferase assay; assay type: functional; details: 10 µM
[5] = biological target: T2, Arginase-2, mitochondrial (Homo sapiens) (UniProt P78540); experiment: in vitro enzyme assay to detect the production of urea directly proportional to the activity of Arginase II; assay type: functional; details: 33.3 µM; also: in the data most compounds retested in dose-response had high values
T2 sequence (whole entry): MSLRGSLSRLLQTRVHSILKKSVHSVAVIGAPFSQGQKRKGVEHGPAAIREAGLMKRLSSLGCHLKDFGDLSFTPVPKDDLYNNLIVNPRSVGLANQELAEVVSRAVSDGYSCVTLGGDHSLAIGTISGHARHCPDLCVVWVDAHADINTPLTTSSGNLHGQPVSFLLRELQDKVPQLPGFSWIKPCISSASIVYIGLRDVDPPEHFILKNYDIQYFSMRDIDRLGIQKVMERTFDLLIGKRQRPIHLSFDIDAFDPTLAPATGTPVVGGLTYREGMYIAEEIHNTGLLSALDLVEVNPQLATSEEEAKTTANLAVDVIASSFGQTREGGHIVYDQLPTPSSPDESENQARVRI

[6] = biological target: T3, Proteasome subunit beta (Trypanosoma cruzi) (UniProt O96673); experiment: Trypanosoma cruzi proteasome chymotrypsin-like activity (TcProtChymo) assay.; also: in the data most compounds retested in dose-response had high values; assay type: functional; details: 9.37 µM
T3 sequence (whole entry): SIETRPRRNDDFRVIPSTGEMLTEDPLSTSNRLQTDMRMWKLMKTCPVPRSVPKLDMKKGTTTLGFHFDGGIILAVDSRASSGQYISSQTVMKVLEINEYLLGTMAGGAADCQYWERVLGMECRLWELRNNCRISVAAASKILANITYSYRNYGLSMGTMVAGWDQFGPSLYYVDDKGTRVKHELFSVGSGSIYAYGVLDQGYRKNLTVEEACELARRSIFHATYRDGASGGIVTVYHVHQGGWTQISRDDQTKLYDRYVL

[7] = species: Homo sapiens; experiment: To identify inhibition of the IFN signalling (Jak-Stat) pathway via expression of an eGFP reporter gene under the control of an IFN-stimulated response element (ISRE) containing MxA promoter.; assay type: functional; details: 30 µM
[8] = biological target: T4, Tyrosyl-tRNA synthetase, putative (Trypanosoma cruzi (strain CL Brener)) (UniProt Q4DSP6); experiment: Trypanosoma cruzi tyrosyl tRNA synthetase (TcYRS) _High Tyrosine SOP; assay type: functional; details: 30 µM; also: in the data most compounds retested in dose-response had high values
T4 sequence (whole entry): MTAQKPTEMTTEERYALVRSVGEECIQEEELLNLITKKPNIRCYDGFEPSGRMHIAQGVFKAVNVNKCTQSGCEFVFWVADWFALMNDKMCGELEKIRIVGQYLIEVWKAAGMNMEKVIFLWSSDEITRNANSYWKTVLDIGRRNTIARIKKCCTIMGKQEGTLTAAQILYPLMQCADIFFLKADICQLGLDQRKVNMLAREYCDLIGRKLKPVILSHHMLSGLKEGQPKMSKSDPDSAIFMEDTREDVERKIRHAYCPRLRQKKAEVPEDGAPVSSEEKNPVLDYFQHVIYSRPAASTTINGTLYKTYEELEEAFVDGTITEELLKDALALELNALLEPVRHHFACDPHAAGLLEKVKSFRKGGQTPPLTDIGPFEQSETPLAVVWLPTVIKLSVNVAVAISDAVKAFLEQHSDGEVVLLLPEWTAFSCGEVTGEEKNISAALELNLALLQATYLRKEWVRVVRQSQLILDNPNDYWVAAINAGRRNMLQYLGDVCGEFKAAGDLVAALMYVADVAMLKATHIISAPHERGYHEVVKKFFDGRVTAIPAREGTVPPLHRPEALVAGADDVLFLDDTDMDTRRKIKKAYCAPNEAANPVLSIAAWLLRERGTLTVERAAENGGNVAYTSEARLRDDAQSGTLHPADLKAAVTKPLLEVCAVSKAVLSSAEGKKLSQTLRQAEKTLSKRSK

[9] = biological target: T4, Tyrosyl-tRNA synthetase, putative (Trypanosoma cruzi (strain CL Brener)); experiment: Trypanosoma cruzi tyrosyl tRNA synthetase (TcYRS) SOP; assay type: functional; details: 30 µM
[10] = biological target: Chromo domain-containing protein 1 (Saccharomyces cerevisiae (strain ATCC 204508 / S288c) (Baker's yeast)) (UniProt P32657); experiment: ScCHD-1 Enzyme Inhibition Assay; assay type: functional; details: 30 µM; also: in the data most compounds retested in dose-response had high values
Chromo domain-containing protein 1 (Saccharomyces cerevisiae (strain ATCC 204508 / S288c) (Baker's yeast)), sequence (P32657 whole entry, the tested form may be a part): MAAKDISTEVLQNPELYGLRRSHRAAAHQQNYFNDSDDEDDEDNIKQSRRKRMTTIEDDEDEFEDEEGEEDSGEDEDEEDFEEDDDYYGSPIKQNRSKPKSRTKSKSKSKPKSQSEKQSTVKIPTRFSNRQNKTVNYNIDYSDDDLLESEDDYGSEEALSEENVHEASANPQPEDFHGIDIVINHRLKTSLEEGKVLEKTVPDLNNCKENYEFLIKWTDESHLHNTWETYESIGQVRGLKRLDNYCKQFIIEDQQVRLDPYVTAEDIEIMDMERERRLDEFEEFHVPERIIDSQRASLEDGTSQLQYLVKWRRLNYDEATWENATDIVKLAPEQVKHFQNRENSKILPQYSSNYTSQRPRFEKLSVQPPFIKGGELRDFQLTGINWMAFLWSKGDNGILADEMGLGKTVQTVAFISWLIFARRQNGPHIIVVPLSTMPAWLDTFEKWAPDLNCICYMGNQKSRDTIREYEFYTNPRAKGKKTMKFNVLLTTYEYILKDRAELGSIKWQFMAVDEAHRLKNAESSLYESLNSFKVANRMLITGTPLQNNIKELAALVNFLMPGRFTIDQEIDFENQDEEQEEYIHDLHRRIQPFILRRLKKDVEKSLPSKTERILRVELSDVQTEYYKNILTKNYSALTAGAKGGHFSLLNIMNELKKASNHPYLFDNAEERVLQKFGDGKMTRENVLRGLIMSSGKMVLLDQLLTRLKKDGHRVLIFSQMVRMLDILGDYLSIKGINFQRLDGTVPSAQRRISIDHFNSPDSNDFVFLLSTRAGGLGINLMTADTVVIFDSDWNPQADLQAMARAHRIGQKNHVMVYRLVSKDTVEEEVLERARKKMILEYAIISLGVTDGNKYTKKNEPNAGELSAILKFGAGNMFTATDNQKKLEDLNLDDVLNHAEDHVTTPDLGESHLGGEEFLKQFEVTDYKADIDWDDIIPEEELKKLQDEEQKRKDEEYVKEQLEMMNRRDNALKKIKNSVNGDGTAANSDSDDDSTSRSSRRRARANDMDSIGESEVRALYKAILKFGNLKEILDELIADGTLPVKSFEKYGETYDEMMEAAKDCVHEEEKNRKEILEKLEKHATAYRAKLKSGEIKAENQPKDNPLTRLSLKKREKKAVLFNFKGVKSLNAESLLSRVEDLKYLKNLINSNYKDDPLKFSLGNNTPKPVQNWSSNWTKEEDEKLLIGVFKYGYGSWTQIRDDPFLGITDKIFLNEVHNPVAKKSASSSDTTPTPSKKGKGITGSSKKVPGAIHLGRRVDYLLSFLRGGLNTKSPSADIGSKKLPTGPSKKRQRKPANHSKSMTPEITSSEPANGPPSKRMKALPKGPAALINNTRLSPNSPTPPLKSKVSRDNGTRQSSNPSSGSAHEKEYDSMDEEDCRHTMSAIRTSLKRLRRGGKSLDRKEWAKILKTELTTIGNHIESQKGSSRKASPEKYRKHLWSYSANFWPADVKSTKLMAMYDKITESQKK

Compound	Percent Effect [1] [%]	Percent Effect [2] [%]	Percent Effect [3] [%]	Percent Effect [4] [%]	Percent Effect [5] [%]	Percent Effect [6] [%]	Percent Effect [7] [%]	Percent Effect [8] [%]	Percent Effect [9] [%]	Percent Effect [10] [%]
Cc1cc(C)n(CC2CCCCN2C(=O)c2ccc3nncn3c2)n1 (stereo not given)	-7.43	8	0.804	2.01	-1.77	8.06	6.43	5.79	10.3	-4.66
O=C(Cc1c[nH]c2ccccc12)N1CCC(Nc2cccnn2)CC1	-6.75	15.6	5.29	-4.1	3.07	5.96	5.15	7.84	16.5	-5.46
Cn1cc(CN2CCC3(CC(=O)N(c4ccc5c(c4)OCO5)C3)C2)cn1 (stereo not given)	-2.97	1.3	-2.34	1.85	-2.43	-1.15	4.19	4.74	5.13	-0.178
Cc1ncsc1CCC(=O)N1CCCC[C@H](N(C)C)C1	-5.77	13.5	14.4	9.02	52.8	13.7	16.9	7.98	21.9	-3.1
Cc1c[nH]nc1C1CCCCN1C(=O)Cn1cc(Cl)cn1 (stereo not given)	-0.928	14.7	-3.24	-2.96	3.1	15.1	7.7	3.17	10	-20.3
CN1CC(=O)N(c2cnn(C)c2)CC12CCN(C(=O)c1ccsc1)C2 (stereo not given)	-5.41	1.3	3.75	-6.13	2.43	6.27	-0.162	2.63	2.56	-2.51
COc1ccc(CN(C)CC(=O)NC2(C)CCS(=O)(=O)C2)cc1F (stereo not given)	0.854	0	4.26	-5.42	4.88	2.8	17.4	-0.526	0	-1.6
Cc1cn2c(n1)CCC(NC(=O)c1c[nH]c(C)n1)C2 (stereo not given)	-6.87	-10.7	1.48	3.61	0	10.9	17.2	3.68	7.69	-13.6
COC[C@@H]1CC[C@H]2[C@H](CCN2S(=O)(=O)c2cccc(C)c2)O1	-1.1	6.49	-6.71	-4.38	2.43	16.1	-2.75	0.526	5.13	-2.87
O=C(c1cc(Cl)c2c(c1)OCO2)N1CCCC(n2ccnc2)C1 (stereo not given)	-2.43	5.33	3.84	2.01	0	7.72	9.8	-6.84	5.13	-5.15
CCc1nc(C2CCCN2C(=O)C2=COCC2)no1 (stereo not given)	-6.76	0	1.81	-4.02	-0.444	-2.46	12.2	4.74	-2.56	-3.47
CN(Cc1cccc(F)c1)C(=O)CN1CCOC(Cn2cccn2)C1 (stereo not given)	0.367	0	7.99	0.933	0.615	3.86	8.18	3.92	9.41	-0.994
Cc1ccccc1OCCC(=O)N1CCCC(n2cncn2)C1 (stereo not given)	-5.79	5.13	4.87	0.657	5.33	4.52	0.995	1.44	10.8	-3.4
c1ccc(CCNC2CCc3ncnn3C2)nc1 (stereo not given)	-0.356	18.2	-2.1	-0.373	-1.84	11.8	8.49	11.8	23.5	-9.93
OC(CNCCn1cccn1)c1ccc(F)c(F)c1 (stereo not given)	1.48	16	-2.24	2.81	1.33	19.8	18.7	4.74	12.8	-8.38
O=C(Cn1cc(-c2ccccc2)ncc1=O)Nc1nnc[nH]1	-1.82	8.11	4.37	2.42	8.74	20.4	-1.74	6.92	19.5	83.7
Cc1ccc(C(N)c2cccc(S(C)(=O)=O)c2)cc1 (stereo not given)	-4.76	10.7	8.28	-1.81	5.76	5.34	27	4.74	5.13	-9.27
Cn1cc(C(=O)NC2CCN(Cc3ccn(C)c(=O)c3)CC2)cn1	-0.0592	-7.69	-4.2	-1.41	4.51	3.67	26.8	-1.44	-3.61	-4.65
Cc1occc1C(=O)N1CCC2(CCC(C(=O)NCC3CC3)O2)CC1 (stereo not given)	-0.841	19.5	1.13	-0.75	1.83	13	6.84	11.6	20	-4.43
Cc1nn(-c2ccccc2)cc1C(=O)N1CCCN2CCCC2C1 (stereo not given)	-4.61	10.7	5.72	-0.201	0.887	7.21	3.25	7.89	12.8	-14.7
Cc1cccc(-c2noc(CN3CCc4nn(C)c(=O)cc4C3)n2)c1	-3.9	16	1.97	-0.201	3.55	0.424	14.8	-5.79	-15.4	4.01
O=C1CC(c2ccsc2)c2sc(C(=O)O)c(-c3ccccc3)c2N1 (stereo not given)	-4.21	8.11	8.19	5.92	21.3	21.9	11.7	4.79	12.2	33.2
O=C1NCc2ccc(NC(=O)C3CCCN3c3nccs3)cc21 (stereo not given)	0.371	-7.69	12.8	0.0939	-1.23	1.96	-7.22	-0.478	-6.02	105
Cc1ccc(CN(C)CC(=O)NC2(C)CCS(=O)(=O)C2)cc1 (stereo not given)	-0.346	8	-1.85	-2.81	-1.77	7.89	21.9	10	15.4	-11.2
